Measurements as given in PubChem BioAssay AID1159580 (chemical genetic matrix, 2015).
Hit rate of the full screen: of about 5,500 compounds, about 2,000 (36%) were called active. About 18% were inconclusive and are not listed. This is one part of the list. Values without a mark were called inactive. Cut-off read from the data, not from the text of the source: active = normalized growth mostly below about 0.91 (no sharp cut-off); inconclusive = no clear call, values can overlap the other calls; inactive = mostly above about 0.92.

Assay: chemical genetic growth profiling, strain panel (AID 1159580);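 note: tested at 20 µM; growth read once vehicle control cultures reached saturation at 30 °C; 1 = growth at the plate median or of vehicle wells; lower values mean less growth of the strain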
Settings: S. cerevisiae deletion strains, growth OD

SMILES: COc1ccc(C=CC(=O)c2ccc(O)cc2O)cc1OC
- normalized growth (locus YAL021C, strain ccr4, stronger effect = lower value): 0.908
- normalized growth (locus YAL026C, strain drs2, stronger effect = lower value): 0.876 (active)
- normalized growth (locus YAL030W, strain snc1, stronger effect = lower value): 0.964
- normalized growth (locus YBL061C, strain skt5, stronger effect = lower value): 0.811 (active)
- normalized growth (locus YBR009C, strain hhf1, stronger effect = lower value): 0.867 (active)
- normalized growth (locus YBR023C, strain chs3, stronger effect = lower value): 0.797 (active)
- normalized growth (locus YBR171W, strain sec66, stronger effect = lower value): 0.965
- normalized growth (locus YBR231C, strain swc5, stronger effect = lower value): 0.86 (active)
- normalized growth (locus YBR279W, strain paf1, stronger effect = lower value): 0.879 (active)
- normalized growth (locus YCL011C, strain gbp2, stronger effect = lower value): 0.934
- normalized growth (locus YCL016C, strain dcc1, stronger effect = lower value): 0.936
- normalized growth (locus YCL061C, strain MRC1, stronger effect = lower value): 0.976
- normalized growth (locus YCL069W, strain vba3, stronger effect = lower value): 0.975
- normalized growth (locus YCR088W, strain abp1, stronger effect = lower value): 0.982
- normalized growth (locus YDL005C, strain med2, stronger effect = lower value): 0.983
- normalized growth (locus YDL040C, strain nat1, stronger effect = lower value): 0.984
- normalized growth (locus YDR001C, strain nth1, stronger effect = lower value): 0.971
- normalized growth (locus YDR069C, strain doa4, stronger effect = lower value): 0.953
- normalized growth (locus YDR137W, strain rgp1, stronger effect = lower value): 0.59 (active)
- normalized growth (locus YDR159W, strain sac3, stronger effect = lower value): 0.893
- normalized growth (locus YDR195W, strain ref2): 1.16 [resistant] (active)
- normalized growth (locus YDR297W, strain sur2, stronger effect = lower value): 0.968
- normalized growth (locus YDR334W, strain swr1, stronger effect = lower value): 0.974
- normalized growth (locus YDR335W, strain msn5, stronger effect = lower value): 0.973
- normalized growth (locus YDR392W, strain spt3, stronger effect = lower value): 0.361 (active)
- normalized growth (locus YEL003W, strain gim4, stronger effect = lower value): 0.936
- normalized growth (locus YEL037C, strain rad23, stronger effect = lower value): 0.983
- normalized growth (locus YEL061C, strain CIN8 (second series), stronger effect = lower value): 0.977
- normalized growth (locus YER015W, strain faa2, stronger effect = lower value): 0.965
- normalized growth (locus YER016W, strain bim1, stronger effect = lower value): 0.979
- normalized growth (locus YER111C, strain swi4, stronger effect = lower value): 0.994
- normalized growth (locus YER155C, strain BEM2 (second series), stronger effect = lower value): 0.696 (active)
- normalized growth (locus YFR010W, strain ubp6, stronger effect = lower value): 0.96
- normalized growth (locus YGL167C, strain pmr1, stronger effect = lower value): 0.961
- normalized growth (locus YGL173C, strain kem1, stronger effect = lower value): 0.972
- normalized growth (locus YGL227W, strain vid30, stronger effect = lower value): 0.987
- normalized growth (locus YGL240W, strain doc1, stronger effect = lower value): 0.893
- normalized growth (locus YGL253W, strain hxk2, stronger effect = lower value): 0.862 (active)
- normalized growth (locus YHR013C, strain ard1, stronger effect = lower value): 0.842 (active)
- normalized growth (locus YHR027C, strain rpn1, stronger effect = lower value): 0.982
- normalized growth (locus YHR142W, strain chs7, stronger effect = lower value): 0.645 (active)
- normalized growth (locus YJL092W, strain hpr5, stronger effect = lower value): 0.972
- normalized growth (locus YJL095W, strain BCK1 (second series), stronger effect = lower value): 0.863 (active)
- normalized growth (locus YJL115W, strain asf1, stronger effect = lower value): 0.989
- normalized growth (locus YJL129C, strain trk1, stronger effect = lower value): 0.818 (active)
- normalized growth (locus YJL154C, strain vps35, stronger effect = lower value): 0.998
- normalized growth (locus YJL164C, strain tpk1, stronger effect = lower value): 0.859 (active)
- normalized growth (locus YJL166W, strain qcr8, stronger effect = lower value): 0.83 (active)
- normalized growth (locus YJL187C, strain SWE1, stronger effect = lower value): 0.929
- normalized growth (locus YKL160W, strain elf1, stronger effect = lower value): 0.83 (active)
- normalized growth (locus YKR026C, strain gcn3, stronger effect = lower value): 0.976
- normalized growth (locus YKR091W, strain srl3, stronger effect = lower value): 0.989
- normalized growth (locus YLL001W, strain dnm1, stronger effect = lower value): 0.935
- normalized growth (locus YLL026W, stronger effect = lower value): 0.914 (active)
- normalized growth (locus YLL041C, strain sdh2, stronger effect = lower value): 0.978
- normalized growth (locus YLR027C, strain aat2, stronger effect = lower value): 0.886 (active)
- normalized growth (locus YLR221C, strain rsa3, stronger effect = lower value): 0.855 (active)
- normalized growth (locus YLR258W, strain gsy2, stronger effect = lower value): 0.914 (active)
- normalized growth (locus YLR262C, strain YPT6 (second series), stronger effect = lower value): 0.65 (active)
- normalized growth (locus YLR320W, strain mms22, stronger effect = lower value): 0.732 (active)
- normalized growth (locus YLR342W, strain FKS1, stronger effect = lower value): 0.96
- normalized growth (locus YLR357W, strain rsc2, stronger effect = lower value): 0.992
- normalized growth (locus YLR370C, strain arc18, stronger effect = lower value): 0.929
- normalized growth (locus YLR384C, strain iki3, stronger effect = lower value): 0.995
- normalized growth (locus YML120C, strain ndi1, stronger effect = lower value): 0.833 (active)
- normalized growth (locus YMR058W, strain fet3, stronger effect = lower value): 0.908
- normalized growth (locus YMR125W, strain sto1, stronger effect = lower value): 0.933
- normalized growth (locus YMR129W, stronger effect = lower value): 0.98
- normalized growth (locus YMR205C, strain PFK2, stronger effect = lower value): 0.759 (active)
- normalized growth (locus YMR231W, strain pep5, stronger effect = lower value): 0.996
- normalized growth (locus YNL071W, strain lat1, stronger effect = lower value): 0.666 (active)
- normalized growth (locus YNL209W, strain ssb2, stronger effect = lower value): 0.958
- normalized growth (locus YNL248C, strain rpa49, stronger effect = lower value): 0.935
- normalized growth (locus YNL322C, strain KRE1 (second series), stronger effect = lower value): 0.996
- normalized growth (locus YNR049C, strain mso1, stronger effect = lower value): 0.974
- normalized growth (locus YOR001W, strain rrp6, stronger effect = lower value): 0.87 (active)
- normalized growth (locus YOR070C, strain gyp1, stronger effect = lower value): 0.883 (active)
- normalized growth (locus YOR080W, strain dia2, stronger effect = lower value): 0.991
- normalized growth (locus YOR083W, strain WHI5, stronger effect = lower value): 0.835 (active)
- normalized growth (locus YOR106W, strain vam3, stronger effect = lower value): 0.814 (active)
- normalized growth (locus YOR265W, strain rbl2, stronger effect = lower value): 0.969
- normalized growth (locus YOR270C, strain vph1, stronger effect = lower value): 0.653 (active)
- normalized growth (locus YOR290C, strain snf2, stronger effect = lower value): 0.767 (active)
- normalized growth (locus YPL051W, strain arl3, stronger effect = lower value): 0.768 (active)
- normalized growth (locus YPL078C, strain atp4, stronger effect = lower value): 0.828 (active)
- normalized growth (locus YPL106C, strain sse1, stronger effect = lower value): 0.881
- normalized growth (locus YPL240C, strain hsp82, stronger effect = lower value): 0.973
